# Records with an inconclusive call do not appear. Some structures have more than one record in an assay (separate samples or runs), and their calls can disagree. Active and inactive are the calls of the source. Rule for the calls, unless noted: active = hit-call score of the fitted dose curve at least 0.9, where 1 is the maximum; inconclusive = response in the unintended direction; inactive = score below 0.9.
# How the values were obtained:
# [1] = CEETOX_H295R_11DCORT_noMTC: CeeTox H295R High-throughput Steroidogenesis Assay for 11-Deoxycortisol (11DCORT), maximum tolerated concentration (MTC) filtered results only (AID 2283911; active = hit-call score of the fitted dose curve at least 0.9, where 1 is the maximum; inactive = score below 0.9); conditions: actives raise or lower the signal
# Method in brief: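 Steroidogenesis was stimulated in H295R cells with 10 uM forskolin for 48 h before a 48 h chemical exposure. Secreted 11-deoxycortisol was measured by tandem mass spectrometry and fitted bidirectionally against DMSO controls.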
# [2] = CEETOX_H295R_OHPREG_noMTC: CeeTox H295R High-throughput Steroidogenesis Assay for OH-Pregnenolone (OHPREG), maximum tolerated concentration (MTC) filtered results only (AID 2283912; active = hit-call score of the fitted dose curve at least 0.9, where 1 is the maximum; inactive = score below 0.9); conditions: actives raise or lower the signal
# Method in brief: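 H295R; 10 uM forskolin 48 h pre-stim; test cpd in DMSO (0.1% final) 48 h; media MTBE-extracted, HPLC-MS/MS for OH-pregnenolone; bidirectional fit vs DMSO; no MTC (MTT) filtering.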
# [3] = CEETOX_H295R_OHPROG_noMTC: CeeTox H295R High-throughput Steroidogenesis Assay for OH-Progesterone (OHPROG), maximum tolerated concentration (MTC) filtered results only (AID 2283914; active = hit-call score of the fitted dose curve at least 0.9, where 1 is the maximum; inactive = score below 0.9); conditions: actives raise or lower the signal
# Method in brief: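 Medium hormone measured by reverse-phase C18 HPLC with positive electrospray MS/MS after MTBE liquid-liquid extraction. Cells had 48 h forskolin (10 uM) prestimulation, then 48 h chemical dosing. Gain or loss of signal fitted relative to DMSO baseline.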
# [4] = CEETOX_H295R_CORTISOL_noMTC: CeeTox H295R High-throughput Steroidogenesis Assay for Cortisol, maximum tolerated concentration (MTC) filtered results only (AID 2283916; active = hit-call score of the fitted dose curve at least 0.9, where 1 is the maximum; inactive = score below 0.9); conditions: actives raise or lower the signal
# Method in brief: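 H295R human adrenal cells prestimulated 48 h with 10 uM forskolin, then exposed 48 h to chemical in 0.1% DMSO; cortisol in medium quantified by HPLC-MS/MS; bidirectional fit vs DMSO baseline, concentrations not MTT-filtered for MTC.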
# [5] = CEETOX_H295R_CORTIC_noMTC: CeeTox H295R High-throughput Steroidogenesis Assay for Corticosterone (CORTIC), maximum tolerated concentration (MTC) filtered results only (AID 2283917; active = hit-call score of the fitted dose curve at least 0.9, where 1 is the maximum; inactive = score below 0.9); conditions: actives raise or lower the signal
# Method in brief: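 Corticosterone secreted into the medium was measured by reverse-phase C18 HPLC with tandem MS after MTBE extraction. Cells (H295R) had 48 h forskolin (10 uM) stimulation before 48 h chemical exposure; gain or loss of signal was fitted relative to DMSO.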
# [6] = CEETOX_H295R_DOC_noMTC: CeeTox H295R High-throughput Steroidogenesis Assay for DOC, maximum tolerated concentration (MTC) filtered results only (AID 2283918; active = hit-call score of the fitted dose curve at least 0.9, where 1 is the maximum; inactive = score below 0.9); conditions: actives raise or lower the signal
# Method in brief: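 H295R cells prestimulated 48 h with 10 uM forskolin, then exposed 48 h to chemical in 0.1% DMSO. 11-Deoxycorticosterone in medium measured by MTBE extraction and HPLC-MS/MS; bidirectional fit vs DMSO, no MTC filter.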
# [7] = CEETOX_H295R_ESTRADIOL_noMTC: CeeTox H295R High-throughput Steroidogenesis Assay for Estradiol, maximum tolerated concentration (MTC) filtered results only (AID 2283919; active = hit-call score of the fitted dose curve at least 0.9, where 1 is the maximum; inactive = score below 0.9); conditions: actives raise or lower the signal
# Method in brief: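 Readout: dansyl-derivatized estradiol quantified by LC-MS/MS in medium from H295R cells dosed 48 h (0.1% DMSO) following 48 h forskolin (10 uM) prestimulation. Gain or loss of signal fitted against DMSO; no MTC filtering applied.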
# [8] = CEETOX_H295R_PROG_noMTC: CeeTox H295R High-throughput Steroidogenesis Assay for Progesterone (PROG), maximum tolerated concentration (MTC) filtered results only (AID 2283920; active = hit-call score of the fitted dose curve at least 0.9, where 1 is the maximum; inactive = score below 0.9); conditions: actives raise or lower the signal
# Method in brief: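 Readout: medium progesterone by MTBE extraction, reverse-phase C18 HPLC, ESI-positive MS/MS. Human H295R cells, 10 uM forskolin pretreatment 48 h, chemical 48 h in 0.1% DMSO. Gain or loss fitted against DMSO baseline.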
# [9] = CEETOX_H295R_ESTRONE_noMTC: CeeTox H295R High-throughput Steroidogenesis Assay for Estrone, maximum tolerated concentration (MTC) filtered results only (AID 2283921; active = hit-call score of the fitted dose curve at least 0.9, where 1 is the maximum; inactive = score below 0.9); conditions: actives raise or lower the signal
# Method in brief: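 Estrone in spent medium, quantified by tandem MS following dansyl chloride derivatization, after 48 h chemical exposure (0.1% DMSO) of forskolin-prestimulated (10 uM, 48 h) H295R cells; concentrations not MTC-filtered, bidirectional fit against DMSO.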
# [10] = test system: Sodium/Iodide Symporter (NIS), SLC5A5 (gene 6528); assay: CPHEA_Stoker_NIS_Inhibition_RAIU: CPHEA's Radioactive Iodide Uptake (RAIU) Assay for Sodium/Iodide Symporter (NIS) Inhibition, Stoker and Laws Labs (AID 2283841)
# Method in brief: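 Iodide uptake read as CPM of intracellular 125I (final 329 pM) after 2 h room-temperature exposure in HEPES-buffered HBSS, pH 7.4. Human NIS-expressing HEK293T cells; six concentrations 0.001–100 uM, 0.5% DMSO, normalised to DMSO wells.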
# [11] = CPHEA_Stoker_NIS_Cytotoxicity: Cytotoxicity Assessment for CPHEA's Radioactive Iodide Uptake (RAIU) Assay for Sodium/Iodide Symporter (NIS) Inhibition, Stoker and Laws Labs (AID 2283897);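 for AC50: active means loss of ATP signal versus DMSO meaning cytotoxicity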
# Method in brief: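 CellTiter-Glo ATP luminescence gauged viability in HEK293T cells expressing human NIS after 2 h chemical exposure. Concentrations ran 0.001–100 uM in 0.5% DMSO; DMSO served as baseline for the loss-of-signal fit.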
# [12] = target: zebrafish Thyroid Hormone Receptor beta (TRb), thrb (gene 30607) (UniProt Q9PVE4); assay: ATG_zfTRb_XSP2: Attagene TRANS-FACTORIAL Multi-Species (XSP1) HepG2 Assay for zebrafish Thyroid Hormone Receptor beta (TRb) (AID 2283836)
# Sequence of zebrafish Thyroid Hormone Receptor beta (TRb), thrb (gene 30607) (Q9PVE4 whole entry, looked up): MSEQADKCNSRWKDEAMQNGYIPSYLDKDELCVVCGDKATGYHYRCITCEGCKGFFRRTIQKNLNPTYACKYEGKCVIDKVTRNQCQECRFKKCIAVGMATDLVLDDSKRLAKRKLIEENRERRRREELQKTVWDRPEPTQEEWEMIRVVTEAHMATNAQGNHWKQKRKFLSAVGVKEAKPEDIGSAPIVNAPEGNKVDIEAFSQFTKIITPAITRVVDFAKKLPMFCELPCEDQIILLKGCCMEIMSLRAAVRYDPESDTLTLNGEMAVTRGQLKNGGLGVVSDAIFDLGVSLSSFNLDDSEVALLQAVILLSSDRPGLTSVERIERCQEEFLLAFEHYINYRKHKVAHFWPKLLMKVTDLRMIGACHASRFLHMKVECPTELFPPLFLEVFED
# Method in brief: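 Multiplexed trans-activation in HepG2 cells, 24 h treatment, with reporter mRNA read by RT-PCR and capillary electrophoresis. Gain-of-signal against DMSO.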
# [13] = ATG_XTT_Cytotoxicity_XSP2: Cytotoxicity Assessment in the Attagene TRANS-FACTORIAL Multi-Species (XSP2) HepG2 Assay (AID 2283837)
# Method in brief: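 XTT-based cell number read-out in human HepG2 liver cells carrying transfected reporter units, measured 24 h after chemical dosing. Activity is signal loss versus DMSO baseline.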
# [14] = target: human Thyroid hormone Receptor alpha (TRa), THRA (gene 7067) (UniProt P10827); assay: ATG_hTRa_XSP2: Attagene TRANS-FACTORIAL Multi-Species (XSP2) HepG2 Assay for human Thyroid hormone Receptor alpha (TRa) (AID 2283838)
# Sequence of human Thyroid hormone Receptor alpha (TRa), THRA (gene 7067) (P10827 whole entry, looked up, the tested form may be a part): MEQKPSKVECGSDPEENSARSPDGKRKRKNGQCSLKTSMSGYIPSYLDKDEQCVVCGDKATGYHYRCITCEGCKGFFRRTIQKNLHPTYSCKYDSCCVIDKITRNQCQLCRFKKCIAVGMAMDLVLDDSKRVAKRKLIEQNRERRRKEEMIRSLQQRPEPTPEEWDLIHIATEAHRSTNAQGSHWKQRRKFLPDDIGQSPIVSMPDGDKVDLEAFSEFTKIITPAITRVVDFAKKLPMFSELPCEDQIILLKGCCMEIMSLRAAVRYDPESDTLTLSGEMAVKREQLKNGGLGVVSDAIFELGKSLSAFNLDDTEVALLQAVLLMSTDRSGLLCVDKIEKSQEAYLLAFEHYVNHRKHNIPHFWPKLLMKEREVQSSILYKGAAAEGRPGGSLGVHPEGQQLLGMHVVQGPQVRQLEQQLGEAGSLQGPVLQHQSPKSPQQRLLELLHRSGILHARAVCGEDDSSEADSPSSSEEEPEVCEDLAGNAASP
# Method in brief: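 Gain-of-signal in reporter mRNA, relative to DMSO, after 24 h dosing of transfected HepG2; quantitation by RT-PCR fragment analysis on capillary electrophoresis.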
# [15] = target: frog Thyroid hormone Receptor alpha (TRa), thra-a (gene 397942) (UniProt P15204); assay: ATG_frTRa_XSP2: Attagene TRANS-FACTORIAL Multi-Species (XSP2) HepG2 Assay for frog Thyroid hormone Receptor alpha (TRa) (AID 2283839);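 for AC50: AC50 reflects induction of frog TRa-driven reporter mRNA above DMSO baseline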
# Sequence of frog Thyroid hormone Receptor alpha (TRa), thra-a (gene 397942) (P15204 whole entry, looked up, the tested form may be a part): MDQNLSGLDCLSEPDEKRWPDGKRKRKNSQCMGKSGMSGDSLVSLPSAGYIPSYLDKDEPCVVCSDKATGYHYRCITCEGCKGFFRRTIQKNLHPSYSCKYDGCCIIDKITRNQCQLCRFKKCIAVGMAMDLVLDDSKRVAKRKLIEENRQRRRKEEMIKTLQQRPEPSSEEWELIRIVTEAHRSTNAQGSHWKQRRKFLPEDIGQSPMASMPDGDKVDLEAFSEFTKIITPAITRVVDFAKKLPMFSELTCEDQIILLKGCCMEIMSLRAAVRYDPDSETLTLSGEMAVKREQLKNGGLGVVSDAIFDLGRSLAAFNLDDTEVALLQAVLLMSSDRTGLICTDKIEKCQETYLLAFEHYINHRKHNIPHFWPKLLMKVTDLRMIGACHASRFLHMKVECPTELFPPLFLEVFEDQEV
# Method in brief: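 Transfect HepG2 with multiple reporter units (GAL4-UAS), dose chemical, incubate 24 h. Isolate RNA, reverse-transcribe, PCR-amplify reporter, label with 6-FAM by primer extension, digest with HpaI, run capillary electrophoresis; induction scored against DMSO.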
# [16] = target: human Thyroid hormone Receptor beta (TRb), THRB (gene 7068) (UniProt P10828); assay: ATG_hTRb_XSP2: Attagene TRANS-FACTORIAL Multi-Species (XSP2) HepG2 Assay for human Thyroid hormone Receptor beta (TRb) (AID 2283840);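 note: actives raise reporter mRNA so potency reflects agonist-like gain of signal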
# Sequence of human Thyroid hormone Receptor beta (TRb), THRB (gene 7068) (P10828 whole entry, looked up, the tested form may be a part): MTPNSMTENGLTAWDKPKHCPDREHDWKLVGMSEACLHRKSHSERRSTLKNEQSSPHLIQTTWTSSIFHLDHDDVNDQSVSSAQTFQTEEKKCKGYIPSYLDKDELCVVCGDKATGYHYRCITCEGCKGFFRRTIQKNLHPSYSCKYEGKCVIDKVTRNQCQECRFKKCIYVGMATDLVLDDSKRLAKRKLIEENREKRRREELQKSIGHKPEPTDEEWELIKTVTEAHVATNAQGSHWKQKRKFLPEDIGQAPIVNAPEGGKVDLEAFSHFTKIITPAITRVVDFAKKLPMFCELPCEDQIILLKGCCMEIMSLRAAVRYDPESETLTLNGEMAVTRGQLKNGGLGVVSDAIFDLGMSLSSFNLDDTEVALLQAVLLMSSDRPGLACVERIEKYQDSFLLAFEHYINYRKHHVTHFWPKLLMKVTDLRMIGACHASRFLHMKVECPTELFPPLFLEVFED
# Method in brief: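 Transient transfection of human HepG2 with multi-species NR-Gal4/GAL4-UAS reporter constructs; 24 h compound treatment; RNA isolation, reverse transcription, PCR and HpaI digest; capillary electrophoresis of labeled fragments; activity fitted upward versus DMSO.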
# PGR (gene 5241) = PGR (gene 5241) (UniProt P06401); assay: TOX21_PR_BLA_Followup_Antagonist_ratio: Tox21 HEK293 Progesterone Receptor (PR) Antagonism Beta-lactamase Follow-Up Assay, Ratio (AID 2283934);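 note: PR-UAS-bla HEK293T cells stimulated with 1 nM R5020 agonist for 16 hr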
# Sequence of PGR (gene 5241) (P06401 whole entry, looked up): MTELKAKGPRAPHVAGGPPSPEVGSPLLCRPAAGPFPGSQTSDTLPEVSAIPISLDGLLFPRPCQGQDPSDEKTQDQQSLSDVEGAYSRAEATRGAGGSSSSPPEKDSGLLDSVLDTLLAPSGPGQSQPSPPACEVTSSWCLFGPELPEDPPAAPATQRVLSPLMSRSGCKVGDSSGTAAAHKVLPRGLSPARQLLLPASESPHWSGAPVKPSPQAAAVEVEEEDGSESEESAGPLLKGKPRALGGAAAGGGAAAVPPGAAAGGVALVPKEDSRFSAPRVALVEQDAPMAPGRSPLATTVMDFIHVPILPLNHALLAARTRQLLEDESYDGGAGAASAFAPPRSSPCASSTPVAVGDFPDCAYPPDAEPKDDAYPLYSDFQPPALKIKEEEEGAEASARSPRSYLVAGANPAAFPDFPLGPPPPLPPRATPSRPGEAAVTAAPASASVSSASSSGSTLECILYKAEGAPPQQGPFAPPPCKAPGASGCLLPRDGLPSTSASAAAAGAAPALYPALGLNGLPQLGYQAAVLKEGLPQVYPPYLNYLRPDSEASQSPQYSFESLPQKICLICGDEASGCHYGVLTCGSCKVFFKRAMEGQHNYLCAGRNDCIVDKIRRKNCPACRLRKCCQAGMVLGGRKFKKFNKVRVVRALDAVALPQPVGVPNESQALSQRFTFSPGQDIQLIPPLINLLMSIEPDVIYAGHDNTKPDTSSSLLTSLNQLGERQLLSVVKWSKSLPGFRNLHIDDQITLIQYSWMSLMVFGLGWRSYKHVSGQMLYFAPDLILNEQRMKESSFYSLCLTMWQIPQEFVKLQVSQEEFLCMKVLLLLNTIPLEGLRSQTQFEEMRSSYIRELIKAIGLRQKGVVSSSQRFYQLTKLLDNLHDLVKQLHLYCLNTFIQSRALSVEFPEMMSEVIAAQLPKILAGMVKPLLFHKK
# Method in brief: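 Measured in PR-UAS-bla HEK293T cells co-treated with compound and 1 nM promegestone for 16 hr; beta-lactamase ratio read after 2 h FRET substrate loading, with parallel CellTiter-Glo cytotoxicity.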
# [17] = TOX21_PR_BLA_Followup_Agonist_viability: Viability Assessment in the Tox21 HEK293 Progesterone Receptor (PR) Agonism Beta-lactamase Follow-Up Assay (AID 2283935);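 note: signal loss means lower viability so actives are cytotoxic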
# Method in brief: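 Viability is read as CellTiter-Glo luminescence, where loss of signal indicates cytotoxicity. The cells are PR-UAS-bla HEK293T given compounds for 16 hr at 37C and 5% CO2, in the same wells used for the bla readout.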
# [18] = CEETOX_H295R_ANDR_noMTC: CeeTox H295R High-throughput Steroidogenesis Assay for Androstenedione (ANDR), maximum tolerated concentration (MTC) filtered results only (AID 2283915; active = hit-call score of the fitted dose curve at least 0.9, where 1 is the maximum; inactive = score below 0.9); conditions: actives raise or lower the signal
# Method in brief: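 Androstenedione secreted into medium was measured by LC-MS/MS after MTBE extraction. Human adrenal H295R cells received 10 uM forskolin for 48 h before 48 h chemical exposure (0.1% DMSO). Gain or loss fitted against DMSO, including concentrations above the MTT-derived MTC.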
# [19] = CEETOX_H295R_TESTO_noMTC: CeeTox H295R High-throughput Steroidogenesis Assay for Testosterone (TESTO), maximum tolerated concentration (MTC) filtered results only (AID 2283924; active = hit-call score of the fitted dose curve at least 0.9, where 1 is the maximum; inactive = score below 0.9); conditions: actives raise or lower the signal
# Method in brief: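 Medium testosterone, measured by HPLC-MS/MS after liquid-liquid extraction, was fitted in both directions relative to DMSO without MTC filtering. Adrenal H295R cells received 48 h chemical exposure (0.1% DMSO final) after 48 h forskolin (10 uM) prestimulation; viability by MTT.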
compound,measurement,setting,value
CCOC(=O)c1ccccc1N,outcome,[1],inactive
same,outcome,[2],inactive
same,AC50,[3],41.3 µM (active)
same,outcome,[4],inactive
same,outcome,[5],inactive
same,outcome,[6],inactive
same,outcome,[7],inactive
same,outcome,[8],inactive
same,outcome,[9],inactive
O=NN1CCCC1,outcome,[10],inactive
same,outcome,[11],inactive
CCOc1ccc(C(C)(C)COCc2cccc(Oc3ccccc3)c2)cc1,AC50,[1],13.1 µM (active)
same,outcome,[2],inactive
same,AC50,[3],13.2 µM (active)
same,outcome,[4],inactive
same,outcome,[5],inactive
same,outcome,[6],inactive
same,outcome,[7],inactive
same,outcome,[8],inactive
same,outcome,[9],inactive
O=[N+]([O-])c1ccc(Cl)c(Cl)c1,outcome,[11],inactive
ClC1=C(Cl)C2(Cl)C3C(Cl)C(Cl)CC3C1(Cl)C2(Cl)Cl (stereo not given),outcome,[10],inactive
same,AC50,[11],9.92 µM (active)
c1ccc2c(c1)sc1ccccc12,outcome,[10],inactive
same,outcome,[11],inactive
CCOP(=S)(OCC)SCSCC,outcome,[10],inactive
same,outcome,[11],inactive
CCCCC(CC)COP(=O)(Oc1ccccc1)Oc1ccccc1 (stereo not given),outcome,[10],inactive
same,outcome,[11],inactive
O=S(=O)(c1ccc(O)cc1)c1ccc(O)cc1,outcome,[12],inactive
same,outcome,[13],inactive
same,outcome,[14],inactive
same,AC50,[15],100 µM (active)
same,outcome,[16],inactive
O=S(=O)(F)C(F)(F)C(F)(F)C(F)(F)C(F)(F)C(F)(F)C(F)(F)C(F)(F)C(F)(F)F,outcome,[10],inactive
OCC(F)(F)OC(F)(F)C(F)(F)OC(F)(F)C(F)(F)OC(F)(F)CO,outcome,[10],inactive
COC(=O)C(F)(F)C(F)(F)OC(F)(C(F)(F)F)C(F)(F)OC(F)=C(F)F (stereo not given),outcome,[10],inactive
O=P(Oc1ccccc1)(Oc1ccccc1)Oc1ccccc1,outcome,[12],inactive
same,AC50,[10],50 µM (active)
c1ccc2c(c1)Nc1ccccc1S2,outcome,[12],inactive
same,outcome,[13],inactive
same,outcome,[14],inactive
same,outcome,[15],inactive
same,outcome,[16],inactive
CCOP(=S)(Oc1ccc([N+](=O)[O-])cc1)c1ccccc1 (stereo not given),outcome,[10],inactive
same,outcome,[11],inactive
same,AC50,PGR (gene 5241),5.36 µM (active)
OCC(F)(F)OC(F)(F)C(F)(F)OC(F)(F)C(F)(F)OC(F)(F)F,outcome,[10],inactive
CC(C)(C)c1ccc(O)cc1,outcome,[12],inactive
same,outcome,[15],inactive
same,outcome,[10],inactive
CCC(C)(C)c1ccc(O)cc1,outcome,[12],inactive
same,outcome,[13],inactive
same,outcome,[15],inactive
same,outcome,[16],inactive
same,outcome,[11],inactive
CCOP(=S)(OCC)SCSc1ccc(Cl)cc1,AC50,PGR (gene 5241),9.94 µM (active)
same,outcome,[17],inactive
CCOC(=O)c1ccccc1C(=O)OCC,outcome,[1],inactive
same,outcome,[2],inactive
same,outcome,[3],inactive
same,outcome,[4],inactive
same,outcome,[5],inactive
same,outcome,[6],inactive
same,outcome,[8],inactive
O=S1(=O)OCC2C(CO1)C1(Cl)C(Cl)=C(Cl)C2(Cl)C1(Cl)Cl (stereo not given),outcome,[11],inactive
same,AC50,PGR (gene 5241),24.2 µM (active)
same,outcome,[17],inactive
O=P(OCC(Br)CBr)(OCC(Br)CBr)OCC(Br)CBr (stereo not given),outcome,[10],inactive
CCCCc1ccc(O)cc1,outcome,[12],inactive
same,outcome,[13],inactive
same,outcome,[14],inactive
same,AC50,[16],31 µM (active)
same,outcome,[16],inactive
same,outcome,[10],inactive
same,outcome,[11],inactive
CO/N=C(/C(=O)OC)c1ccccc1COc1ccccc1C,AC50,[10],7.83 µM (active)
same,outcome,[11],inactive
same,AC50,PGR (gene 5241),37.1 µM (active)
same,outcome,[17],inactive
O=c1ssc(Cl)c1Cl,AC50,[10],9.92 µM (active)
same,AC50,[11],80.9 µM (active)
CC(C)(C)N(NC(=O)c1ccc(Cl)cc1)C(=O)c1ccccc1,outcome,[10],inactive
same,outcome,[11],inactive
CCOP(=S)(OCC)SCS(=O)(=O)CC,AC50,[1],39.2 µM (active)
same,AC50,[2],43 µM (active)
same,outcome,[3],inactive
same,AC50,[18],37.9 µM (active)
same,AC50,[4],45 µM (active)
same,outcome,[5],inactive
same,AC50,[6],33.5 µM (active)
same,outcome,[7],inactive
same,outcome,[8],inactive
same,outcome,[9],inactive
same,AC50,[19],45.4 µM (active)

# Source: PubChem BioAssay (EPA / NIEHS)
